# Reference: PubChem BioAssay AID778 (Sanford-Burnham Center for Chemical Genomics, 2007)
# About 20,000 (21%) of roughly 96,000 compounds were called active. Only a sample is shown. Unmarked numbers belong to inactive results.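 The calls were made as follows: active = CYP2C19 inhibition above a set limit at 5 µM in the primary screen (cut at about 50% in these data); inactive = the rest.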
# Molecular target: Cytochrome P450 2C19 (Homo sapiens) (UniProt P33261)
# Test: blockers of cytochrome P450 2C19 activity – biochemical, luminescence, ADME assay, primary screen (AID 778);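 also: plate controls were negative control wells for no effect and 2.5 mM tranylcypromine positive control for full effect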
# Conditions: CYP2C19 Supersomes, luciferin-H EGE luminescence, 30 min; at 5 µM; hits give high values
# Chain of Cytochrome P450 2C19 (Homo sapiens) (P33261 whole entry, looked up): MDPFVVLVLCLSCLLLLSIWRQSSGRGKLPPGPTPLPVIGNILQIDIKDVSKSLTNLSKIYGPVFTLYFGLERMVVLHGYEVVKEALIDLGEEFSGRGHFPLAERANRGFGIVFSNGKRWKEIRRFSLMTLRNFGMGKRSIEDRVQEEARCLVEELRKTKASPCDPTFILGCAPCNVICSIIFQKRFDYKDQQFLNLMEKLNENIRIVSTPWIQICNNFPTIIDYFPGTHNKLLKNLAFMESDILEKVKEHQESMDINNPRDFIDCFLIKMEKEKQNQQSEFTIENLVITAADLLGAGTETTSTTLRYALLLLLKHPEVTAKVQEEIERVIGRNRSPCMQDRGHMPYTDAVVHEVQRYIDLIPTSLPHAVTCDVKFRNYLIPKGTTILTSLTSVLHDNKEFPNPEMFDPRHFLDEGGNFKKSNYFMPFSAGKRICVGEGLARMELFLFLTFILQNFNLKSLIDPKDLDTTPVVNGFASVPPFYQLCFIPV
row,Compound,inhibition
1,CNC(=S)NNC(=O)c1sccc1OCc1ccccc1,20.4%
2,CCOC(=O)C(=O)Nc1nc(-c2ccccc2)c(CC)s1,3.5%
3,CC(C)c1ccc(OCC(O)Cn2cnc3ccccc32)cc1 (configuration not stated),7.2%
4,CCC(=O)Nc1ccc(C(=O)Nc2cc(C)on2)cc1,14.7%
5,COc1ccccc1/C=C/C1=NC(=C\N(C)C)/C(=O)O1,19.5%
6,CCCCNC(=O)OC(C)CNC(=O)OC (configuration not stated),2.3%
7,CCOC(=O)c1c(NC(=O)CSc2nnc(Cc3csc(N)n3)n2C)sc(C)c1C,16.5%
8,CCOc1ccc(N=Cc2c(O)n(-c3cccc(C)n3)c(=O)c3ccccc23)cc1,23.6%
9,Cc1ccc(-c2noc(CC(c3ccccc3)c3ccccc3)n2)cc1,19.9%
10,COc1ccc(-c2csc3nc(-c4ccccc4F)oc(=O)c23)cc1OC,25.3%
11,COc1cc(/C=N\NC(=O)CNC(=O)c2cccc([N+](=O)[O-])c2)ccc1O,23%
12,S=C(NCc1ccc(Cl)cc1)NC12CC3CC(CC(C3)C1)C2,47.3%
13,CN(CC(=O)Nc1cccc2c1CCCC2)S(=O)(=O)c1ccc(Cl)cc1,-15.4%
14,CSCCC(NC(=O)c1ccc(=O)n(C)n1)c1nc2ccccc2[nH]1 (configuration not stated),8.7%
15,CCS(=O)(=O)Nc1ccc(C2=NN(S(=O)(=O)c3ccc(F)cc3)C(c3ccco3)C2)cc1 (configuration not stated),82.8% (active)
16,COc1ccc(CN(Cc2ccco2)S(=O)(=O)c2ccc(S(=O)(=O)N3CCCC3)cc2)cc1,38.7%
17,CCN(CC)CCCNC(=O)c1cc(-c2cccc(Cl)c2)on1,-2.7%
18,O=C(Nc1cccc2ccccc12)c1onc2c1CCCC2,7.1%
19,COc1ccccc1Nc1nc(N)nc(CN(C)C2CCCCC2)n1,-23.9%
20,COc1cc(C2C(C#N)=C(C)NC3=C2C(=O)CC(C)(C)C3)ccc1O (configuration not stated),20.5%
21,Fc1ccc2nc(-c3ccccc3)nc(SCc3nnc(-c4ccccc4)o3)c2c1,3.2%

row,Compound,inhibition
1,Cc1cc(NC(=O)c2cnn3cccnc23)n(-c2ccccc2)n1,25%
2,Cc1c(-c2ccccc2)nc(N)c(C#N)c1-c1cccs1,0.7%
3,CSc1nc(O)c(Cc2ccccc2)c(=O)[nH]1,26.1%
4,COc1ccccc1CNC(=O)CCCNS(=O)(=O)c1cccc2nsnc12,7.7%
5,CCOc1cc(CNCCN(C)C)c(Cl)cc1OCC(=O)NCCc1ccccc1,-1.1%
6,Cc1nc(SC(C)C)[nH]c(=O)c1Cc1ccccc1,38.8%
7,Nc1ccccc1SCc1cc([N+](=O)[O-])cc2c1OCOC2,19.4%
8,Cc1cc(C)n(C(=O)c2ccc(C)c(S(=O)(=O)N3CCOCC3)c2)n1,68.7% (active)
9,CCc1ccc2oc(=O)cc(CN3CCCCC3C)c2c1 (configuration not stated),92.7% (active)
10,CCOC(=O)CSc1nncc2ccc(OC)c(OC)c12,11.3%
11,CN1CCN(S(=O)(=O)c2ccc(N3CCN(S(=O)(=O)c4cccs4)CC3)nc2)CC1,-25.5%
12,CC1C/C(=N/NC(=O)c2cccs2)CC(C)(C)C1 (configuration not stated),41.9%
13,Cc1cc(OCCOc2cccc3cccnc23)c(C)cc1Cl,73.2% (active)
14,CCC(=O)N(Cc1cc2cc(OC)ccc2[nH]c1=O)c1ccccc1C,21.8%
15,CCC(C)(C)n1nnnc1C(c1cccs1)N1CCN(c2nc3ccccc3s2)CC1 (configuration not stated),49.9%
16,CCOc1ccc2[nH]c(=O)c(CN(Cc3nnnn3Cc3ccccc3)CC3CCCO3)cc2c1 (configuration not stated),8.7%
17,COc1ccc(Cn2c(=O)sc3ccccc32)cc1OC,99.8% (active)
18,Cn1sc(NC(=O)c2ccccc2)nc1=O,0.2%
19,CCC(CC)C(=O)N1CC(=O)Nc2ccc(Br)cc2C1c1ccccc1 (configuration not stated),47.6%
20,Clc1ccc(-n2nnnc2CN2CCCCC2)cc1Cl,27.7%
21,COc1ccccc1C(=O)C(O)c1ccccc1OC (configuration not stated),55.8% (active)

row,Compound,inhibition
1,O=S(=O)(O)c1nc2ccccc2n1Cc1ccc(Cl)cc1,2.7%
2,COc1cccc(CN2C(=O)CCC2(C)C(=O)NC2CCCCCC2)c1 (configuration not stated),8.6%
3,COc1ccc(CNc2ccc3c(c2)CCC3)cc1OC,49.8%
4,COc1ccc(NS(=O)(=O)c2ccc(NC(=O)C(C)(C(F)(F)F)C(F)(F)F)cc2)nn1,-7.1%
5,CC(=O)c1cc2c(cc1N)OCO2,5.3%
6,CCN(CC)c1ccc2cc(C(=O)O)c(=O)oc2c1,-13.2%
7,CCc1cc2c(=O)c(-c3ccon3)c(N)oc2cc1OC,1.3%
8,COc1ccc(CCN=C2SCC(=O)N2C)cc1OC,88.2% (active)
9,CCCCn1nnnc1NCc1cc(OC)c(OC)c(OC)c1,79.8% (active)
10,CC1Cc2ccccc2N1CC(=O)Nc1ccc2c(c1)OC(F)(F)O2 (configuration not stated),97.3% (active)
11,CSCc1cc(N2CCOCC2)nc(SCc2ccc(Cl)cc2Cl)n1,50.8% (active)
12,COc1ccc2c(c1OC)C(=O)N(c1ncn[nH]1)C2,-17.6%
13,O=C(Nc1ccc(Cl)cn1)c1cnn2cccnc12,0.1%
14,CCCOc1ccc(CN(CCO)CCO)cc1C(=O)OC,0.9%
15,COc1ccc(C)cc1N(C)C(=O)c1coc(=O)c2ccccc12,15.5%
16,COCc1cc(C)nc2sc(C(=O)NC3CCCCC3)c(N)c12,-2.5%
17,O=C1c2ccccc2C(O)N1Cc1ccccc1 (configuration not stated),60.9% (active)
18,NC(=O)c1ccsc1NC(=O)c1ccco1,38.9%
19,COCC(C)NC(=O)c1ccc(-n2nc(C(F)(F)F)cc2-c2cccs2)cc1 (configuration not stated),12.4%
20,CC(=NC1CCN(Cc2ccccc2)CC1)c1c(O)[nH]c(=O)[nH]c1=O,-7.4%
